# In PubChem BioAssay (NCATS):
# Records with an inconclusive call do not appear. Entries that show only a call come without a potency. Activity calls are given as the source filed them. The call rests on the fitted dose curve; in most records, active means well fitted inhibition curve with a large enough effect; inconclusive means small, poorly fitted or top-dose-only effect; inactive means no such curve, though single readings can be large or run the other way.
# Columns and labels:
# [1] = tested on: Zika virus NS2B-NS3 protease (unlinked complex); experiment: Primary screen GU Rhodamine qHTS for Zika virus inhibitors: Unlinked NS2B-NS3 protease assay (AID 1347159); further: nearly all actives have a fitted effect of over 60% in size
# Summary of the method: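 Noncovalent NS2B hydrophilic domain–NS3 protease domain complex (25 nM) preincubated 15 min at room temperature with compounds (up to 114 microM) in 10 mM Tris-HCl pH 8.0, 0.01% Tween 20; 1.5 microM Rhodamine110 substrate added, fluorescence change over 15 min fitted to Hill equation.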
# [2] = tested on: Zika virus NS2B-NS3 protease (linked construct); experiment: Primary screen NINDS Rhodamine qHTS for Zika virus inhibitors (AID 1347160); further: nearly all actives have a fitted effect of over 55% in size
# Summary of the method: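 Purified linked NS2B-NS3 protease (NS2B hydrophilic domain joined to NS3 protease by flexible linker), 25 nM in 10 mM Tris-HCl pH 8.0, 0.01% Tween 20. Compounds titrated, 15 min preincubation at room temperature; 1.5 microM Rhodamine110 substrate, FITC fluorescence change over 15 min.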
# Potency means the concentration at half of the fitted maximal effect.
Structure (SMILES),Potency [1],Potency [2]
CC(=O)OC1C(O)C2C(C)C3=CC(=O)OC3(O)CC2C2(C)CCCC(C)(CO)C12 (configuration not stated),inactive,inactive
CC1CCC2(OC1)OC1CC3C4CCC5C[C@@H](O[C@@H]6O[C@H](CO[C@@H]7OC[C@@H](O)[C@H](O)[C@H]7O)[C@H](O)[C@H](O)[C@H]6O)CC[C@]5(C)C4CC[C@]3(C)C1C2C (some centres not stated),inactive,inactive
C=CC1(C)CC(OC(=O)/C(C)=C\COC(C)=O)C(C(=C)C(=O)O)C(O)C1C(=C)CO (configuration not stated),inactive,inactive
C=C1C(=O)O[C@H]2[C@H]1CC/C(C)=C/CC[C@@]1(C)O[C@@H]21,inactive,inactive
Cc1ccc(NC(=O)C(=O)NC2CC(C)(C)NC(C)(C)C2)cc1,inactive,inactive
Nc1ncnc2c1ncn2CCNCCCCCO,inactive,inactive
CC(O)/C=C/C1(O)C2(C)COC1(C)CC(O)C2 (configuration not stated),inactive,inactive
CC(=O)N[C@H]1[C@H](O[C@H]2CC[C@@]3(C)C(CC[C@]4(C)C3CC=C3C5CC(C)(C)CC[C@]5(C(=O)O)[C@H](O)C[C@]34C)C2(C)C)O[C@H](CO[C@@H]2OC[C@H](O)[C@H](O)[C@H]2O[C@@H]2OC[C@@H](O)[C@H](O)[C@H]2O)[C@@H](O)[C@@H]1O (some centres not stated),inactive,inactive
COc1cc(O)cc(C)c1C(=O)O[C@@H]1[C@H](O)[C@@H](CO)O[C@H]1n1ccc(=O)[nH]c1=O,inactive,inactive
O=C(c1ccc(/C=C/c2n[nH]c3ccccc23)cc1)N1CCNCC1,inactive,inactive
C/C=C/c1cc(OC)c2c(c1)[C@@H](C)[C@@H](c1ccc(O)c(OC)c1)O2,inactive,inactive
C=C1CCCC2(C)CC3(OC)OC(=O)C(C)=C3CC12 (configuration not stated),inactive,inactive
CN1CCN(Cc2ccc(-c3cnc4[nH]cc(-c5ccc6[nH]ccc6c5)c4c3)cc2)CC1,inactive,inactive
C=C(CCC1=C(C)[C@H]2[C@H](CC3[C@@H]4CC=C5C[C@@H](O)C[C@@H](O)[C@]5(C)C4[C@H](O)C[C@@]32C)O1)CO[C@@H]1O[C@H](CO)[C@@H](O)[C@H](O)[C@H]1O (some centres not stated),inactive,inactive
Fc1ccc2nc(CCC#Cc3ccccn3)cn2c1,inactive,inactive
CC1(C=O)CC[C@]2(C(=O)O[C@@H]3O[C@H](CO)[C@@H](O)[C@H](O)[C@H]3O)CC[C@]3(C)C(=CCC4[C@@]5(C)C[C@H](O)[C@H](O[C@@H]6OC[C@@H](O)[C@H](O)[C@H]6O)[C@@](C)(CO)C5CC[C@]43C)C2C1 (some centres not stated),inactive,inactive
CN(CCc1ccc(Nc2ncc(-c3cccnc3)s2)cc1)Cc1ccccc1,inactive,inactive
Cc1cccc(Oc2cnc(=O)[nH]c2)c1,inactive,inactive
COc1ncc(Nc2ncc([C@@H](C)N3CCN(S(C)(=O)=O)CC3)cc2-c2nc(C)nc(N)n2)cc1F,44.7 µM (active),inactive
OCc1ccc(O[C@@H]2O[C@H](CO)[C@@H](O)[C@H](O)[C@H]2O)cc1,inactive,inactive
Nc1nc2c(ncn2[C@@H]2O[C@@H]3COP(=O)(O)O[C@H]3[C@H]2O)c(=O)[nH]1,inactive,inactive

Structure (SMILES),Potency [1],Potency [2]
C[C@@H]1CC[C@@]2(OC1)O[C@H]1C[C@H]3[C@@H]4CC=C5C[C@@H](O)CC[C@]5(C)[C@H]4CC[C@]3(C)[C@H]1[C@@H]2C,inactive,inactive
C=CC(=O)Nc1cc(Nc2ncc(Cl)c(-c3c[nH]c4ccccc34)n2)c(OC)cc1N(C)CCN(C)C,inactive,inactive
c1cn2cc(-c3ccc4cn[nH]c4c3)nc(Nc3ccc(N4CCOCC4)cc3)c2n1,inactive,inactive
C[C@@H]1C(=O)O[C@H](C)[C@H]1CC(=O)[C@](C)(O)[C@H]1CC[C@@]2(O)C3=CC(=O)[C@@H]4C[C@@H](O)[C@@H](O)C[C@]4(C)C3CC[C@]12C (some centres not stated),inactive,inactive
COc1cc2nc(N3CCC(N4CCCCC4)CC3)nc(NC3CCCCCC3)c2cc1OC,inactive,inactive
CC(C)(C)CCN1C[C@@H]2C(CNC(=O)c3cc(Cl)cc(Cl)c3)[C@@H]2C1 (some centres not stated),inactive,inactive
Cc1nc2ccc(Oc3ccc(F)cc3)cc2c(=O)n1C[C@H]1CCCN(C(C)C)C1,inactive,inactive
COC(=O)[C@@]1(c2ccc(C)cc2)C[C@H]1CN1CCC(O)(c2ccccc2)CC1,inactive,inactive
COC(=O)Cc1cc2c(c([N+](=O)[O-])c1)N(C(=O)CC[C@H](N)C(=O)O)CC2,inactive,inactive
COc1cc(O)cc(C)c1C(=O)OC1C(CO)OC(OC2C(O)C(O)C(O)C(O)C2O)C(O)C1O (configuration not stated),inactive,inactive
CC(NC(=O)C(O)C(C)C)C(=O)NC1C(=O)N(C)CCc2ccccc21 (configuration not stated),inactive,inactive
O=C(Nc1ccccc1-c1cn2c(CN3CCNCC3)csc2n1)c1ccc2ccccc2n1,inactive,inactive
COC(=O)CC(O)CC(O)/C=C/c1c(C)ccc2c1C(O)CC(C)C2 (configuration not stated),inactive,inactive
CCN(CC)Cc1ccc(C(=O)N(CCc2ccccc2OC)[C@@H]2CCNC2)cc1,inactive,inactive
c1cc(Nc2cc(C3CC3)[nH]n2)nc(Nc2ccc3nc[nH]c3c2)n1,inactive,inactive
CC[C@H]1OC(=O)[C@](C)(F)C(=O)[C@H](C)[C@@H](O[C@@H]2O[C@H](C)C[C@H](N(C)C)[C@H]2O)[C@](C)(OC)C[C@@H](C)C(=O)[C@@H](C)[C@H]2N(CCCCn3cc(-c4cccc(N)c4)nn3)C(=O)O[C@]12C,inactive,inactive
O=C1Nc2ccccc2C(O)(c2ccccc2)C1O (configuration not stated),inactive,inactive
Cc1cccc(C)c1OCc1cc(C(=O)N2CCC(c3ccncc3)CC2)no1,inactive,inactive
CC(=O)N[C@H]1[C@H](O[C@H]2CC[C@@]3(C)C(CC[C@]4(C)C3CC=C3[C@@H]5CC(C)(C)CC[C@]5(C(=O)OC5OCC(O)C(O)C5O)CC[C@]34C)C2(C)C)O[C@H](COC2OC(C)C(O)C(OC3OC(C)C(O)C(O)C3O)C2O)[C@@H](O)[C@@H]1O (some centres not stated),inactive,inactive
O=C(O)c1cc(I)ccc1NC(=O)[C@H](Cc1ccccc1)NCc1ccccc1,11.2 µM (active),15.8 µM (active)
C/C1=C\C[C@]2(C)C(=O)C(O)=C([C@H](C)CO)[C@H]2C/C=C(\C)[C@@H](O)CC/C(C)=C/CC1,inactive,inactive

Structure (SMILES),Potency [1],Potency [2]
C=C1CCC2C(C(C)(C)O)CCC2(C)CC(O)C(=C)CCC1O (configuration not stated),inactive,inactive
O=C1C=CC(O)(/C=C/C(=O)OC[C@H]2O[C@@H](Oc3ccc(O)cc3)[C@H](O)[C@@H](O)[C@@H]2O)C=C1,inactive,inactive
CC(/C=C/C1=CC2=CC(=O)C(C)(O)C(O)C2=CO1)=C\C(C)CCO (configuration not stated),inactive,inactive
COc1cc(N2CCC(N3CCN(C)CC3)CC2)ccc1Nc1ncc(Cl)c(-c2c[nH]c3ccccc23)n1,inactive,inactive
C=C1CC[C@@H]2[C@@](C)(CO[C@@H]3O[C@H](CO)C(O)[C@H](O)C3O)[C@H](O)CC[C@@]2(C)[C@@H]1CC/C(C)=C/CO (some centres not stated),inactive,inactive
COc1ccc(CC2C(=O)NC(C)C(=O)N(C)C3Cc4ccc(cc4)Oc4cc(ccc4OC4OC(CO)C(O)C(O)C4O)CC(C(=O)NC(C)C(=O)NC(C)C(=O)N2C)N(C)C3=O)cc1 (configuration not stated),inactive,inactive
OC[C@H]1O[C@@H](OC(CCCCc2ccc(O)cc2)CCc2ccc(O)cc2)[C@H](O)[C@@H](O)[C@@H]1O (some centres not stated),inactive,inactive
C[C@@H]1C(=O)O[C@H]2C[C@]34[C@H]5C[C@@H](C(C)(C)C)[C@]36[C@@H](OC(=O)[C@H]6O)O[C@]4(C(=O)O5)[C@]21O,inactive,inactive
CC(C)CC(=O)O[C@@H]1OC=C(CO[C@@H]2O[C@H](CO)[C@@H](O)[C@H](O)[C@H]2O)[C@H]2[C@@H]3O[C@H]3[C@@](O)(CO)[C@@H]12,inactive,inactive
CC[C@H]1OC(=O)[C@H](C)[C@@H](O[C@H]2C[C@@](C)(OC)[C@@H](O)[C@H](C)O2)[C@H](C)[C@@H](O[C@@H]2O[C@H](C)C[C@H](N(C)C)[C@H]2O)[C@](C)(O)C[C@@H](C)C(=O)[C@H](C)[C@H]2OC(=O)O[C@@]21C,inactive,inactive
CC1=C(COC2OC(CO)C(O)C(O)C2O)C(C(CO)C(=O)O)CC1 (configuration not stated),inactive,inactive
CC(=O)O[C@@](C)(C(=O)/C=C/C(C)(C)O)[C@H]1[C@H](O)C[C@@]2(C)[C@@H]3CC=C4[C@@H](C=C(O)C(=O)C4(C)C)[C@]3(C)C(=O)C[C@]12C,inactive,inactive
Cn1cncc1C(N)(c1ccc(Cl)cc1)c1ccc2c(c1)c(-c1cccc(Cl)c1)cc(=O)n2C (configuration not stated),inactive,inactive
CCCNc1ccc2ncc(-c3ccc4[nH]ncc4c3)n2n1,inactive,inactive
C=CC(C)(CC/C=C(\C)C(=O)OC)OC1OC(COC(=O)CC(C)(O)CC(=O)O)C(OC2OC(CO)C(O)C(O)C2O)C(O)C1O (configuration not stated),inactive,inactive
CN[C@H](C(=O)N[C@H](C(=O)N(C)[C@H](/C=C(\C)C(=O)O)C(C)C)C(C)(C)C)C(C)(C)c1ccccc1,inactive,inactive
c1ccc(-c2csc(N3CCOCC3)n2)cc1,inactive,inactive
COC(=O)C1=COC(O[C@@H]2O[C@H](CO)[C@@H](O)[C@H](O)[C@H]2O)[C@H]2[C@@H]1[C@H](OC(=O)CCc1ccc(O)cc1)C[C@]2(C)O (some centres not stated),inactive,inactive
CC1(C)CC[C@]2(C(=O)O[C@@H]3O[C@H](CO)[C@@H](O)[C@H](O)[C@H]3O)CC[C@]3(C)C(=CCC4[C@@]5(C)C[C@@H](O)[C@H](O)[C@](C)(C(=O)O)C5CC[C@]43C)C2C1O (some centres not stated),inactive,inactive
